INHIBITION data for 56 compounds are collected here from ChEMBL document CHEMBL4513216, “Probing the Open Global Health Chemical Diversity Library for Multistage-Active Starting Points for Next-Generation Antimalarials” (ACS Infect Dis, 2020).

The campaign covered roughly 69,000 compounds. About 8,600 (12%) showed an effect of 50% or more. The sample as a whole holds a higher share of strong results than the screen did.

This experiment has as its system Plasmodium berghei. The experiment can be described thus: Screen against P. berghei liver stage (PbLuc), transformed with Luciferase, at 10uM. It counts as functional, HepG2. As to conditions: tested at 10 uM.
Turning to `CS(=O)(=O)Cc1ccc(C(=O)Nc2ccc3c(c2)C(=O)NC3)cc1`, the INHIBITION is 37.9%.
Regarding `CNC(=O)[C@@H]1CN(C(=O)CCOC)C[C@H]1c1ccnc(N2CCCC2)n1`, the INHIBITION is on record as -4.68%.
For `CCNC(=O)COc1cc(CC)c2c(C)nn(-c3ccc(C)cc3)c2n1`, the INHIBITION turned out to be 66.1%.
For `CC(Cn1cccn1)NCc1nc(-c2ccsc2)no1` (stereo unspecified) the value was 1.78%.
For `O=C1NC2(CCNCC2)CC1c1cccnc1` (stereo unspecified) the value was 52.3%; for `CN1C(=O)CCCC12CCCN(C(=O)c1cccc(C(F)(F)F)c1)C2` (stereo unspecified), 40.8%.
With `COc1no[n+]([O-])c1-c1ccccc1`, the INHIBITION was 63.5%.
Turning to `CC(C)Nc1ncnc2c1CCNCC2`, the INHIBITION is on record as 43.8%.
For `Cc1cnn(CC2CCCCN2C(=O)c2csc(C)n2)c1` (stereo unspecified), the INHIBITION was 23.5%.
The result for `CC1CCCN(CC(=O)N2CCC(c3ncc4c(n3)CCNC4)CC2)C1` (stereo unspecified) reads 25%; that for `O=C(c1cnc(-c2ccccn2)s1)N1CCCC1Cn1cccn1` (stereo unspecified), -9.19%.
The result for `Cc1noc(C)c1CN(C)C(=O)CCOc1ccc(Cl)cc1` reads 2.65%; that for `CC(C)CCN1CCC2(CC1)NCc1ccccc1NC2=O`, 25.9%.
`Nc1nccnc1CC1CCCN(Cc2ccnc3ccccc23)C1` (stereo unspecified): the INHIBITION was 78.7%.
For `Cc1oncc1C(=O)NCc1cc(=O)n2c(n1)CN(C)CCC2` the value was 16.5%.
For `CC1(C)CN(C(=O)CC2CCC2)C[C@]1(C)O` the value was 47.4%; for `COc1ccc(OC)c(C(O)CN2CCN(c3cccc(C)c3)CC2)c1` (stereo unspecified), 34.5%.
For `Cc1ccc(N2CCCc3sc(C(=O)NCC4CCCO4)nc32)nn1` (stereo unspecified) the value was 15.4%.
For `CC(C)C(=O)N1CCC[C@]2(C(=O)N(C)C)CN(c3ccccn3)C[C@@H]2C1`, the INHIBITION is recorded as -28%.
For `O=C1CCC(C(=O)N2CCOC(Cc3ccc(F)cc3)C2)=NN1` (stereo unspecified) the value was -11.6%; for `CN(C)[C@@H]1CCN(C(=O)NC2CCCC2)[C@H]1Cc1cnn(C)c1`, 21%; for `CNC(=O)CN1CCOCC2(C1)CN(Cc1csnn1)CCO2` (stereo unspecified), 67.5%.
The result for `CCOCCCC(=O)NS(=O)(=O)c1ccc(C)s1` reads 11.3%; that for `CN1CC2(CCCCN2C(=O)c2ccsc2)CC1=O` (stereo unspecified), 35.8%; that for `Cc1ccc(CN2CC3(CCNCC3)CCC2=O)c(F)c1F`, 71.1%.
As for `Cc1cccc(CNC(=O)N(CCCO)C2CCc3ccccc32)n1` (stereo unspecified), the INHIBITION worked out at -14.6%.
For `Cn1nc(-c2cccc(Cl)c2)c(Br)c1C(=O)O` the value was 46.1%; for `CCC(C)(C)n1nnnc1C(c1cccs1)N1CCCCC1` (stereo unspecified), 21.7%; for `Cc1cccc(-c2nnn3c2COC(CNCc2nccs2)C3)c1` (stereo unspecified), -10.2%.
The result for `CC(C)c1n[nH]c(C2CN(C(=O)COc3ccc(F)cc3)CCO2)n1` (stereo unspecified) reads 8.41%.
With `O=C(c1cnn2ccccc12)N1CCCC(OCc2ccccn2)C1` (stereo unspecified), the INHIBITION amounted to 15.7%.
The result for `CCN(Cc1ccc2c(c1)OCO2)c1ncc(S(N)(=O)=O)s1` reads 27.5%.
Take `Cc1cnn(CCNCC(O)COc2ccc(C#N)cc2)c1` (stereo unspecified): the INHIBITION came to 26.3%.
The result for `COc1ccc(CNC(=O)CCCc2nnc3ccc(OC)nn23)cc1` reads 8.99%; that for `COc1cccc(OC)c1CN1CC(=O)N(c2ccc(C)cc2)CC1C` (stereo unspecified), 76.8%; that for `O=C(c1ccc(Br)o1)N1CCN(Cc2ccc(OC(F)(F)F)cc2)CC1`, 90%.
As for `COc1ccc(CNC(=O)N2CCN(CC(O)C3CC3)CC2)cc1` (stereo unspecified), the INHIBITION amounted to 35%.
For the compound `COCC(=O)NCCCn1ncc2c(C)cccc21`, the INHIBITION stood at 20.1%.
Turning to `Cc1ccc(OCCN2CCC(c3nc(C)n4c(C)csc34)CC2)cc1`, the INHIBITION turned out to be 29.1%.
For `CCN(CC)c1ncc(CNCC2CCCn3ccnc32)s1` (stereo unspecified), the INHIBITION amounted to 30.8%.
In the case of `COc1ccc(C[C@H]2CN(Cc3ccoc3)CC[C@@H]2OC)cc1`, the INHIBITION worked out at 58.3%.
Consider `CC(=O)N1CCn2c(C(=O)N(C)C)cnc2C1`, for which the INHIBITION is listed as 47.8%.
In the case of `O=C(O)c1nnn(-c2cc(F)cc(F)c2)c1-c1ccncc1`, the INHIBITION is 16.8%.
For `Cc1ccc2c(n1)N(CCN(C)C)CCN(C(=O)c1ccc[nH]1)C2` the value was 10.8%; for `COC(=O)Cn1c(C)cc(=O)n2nc(-c3cccs3)nc12`, 29.2%; for `Cc1ccc(-c2nn(-c3cccc(F)c3)cc2CN(C)CCO)o1`, 65.7%.
The result for `COc1cccc(CCC2CCCN(C(=O)c3ccc(=O)n(C)n3)C2)c1` (stereo unspecified) reads 40.5%; that for `O=C(c1ccco1)N1CCC2(CCC(=O)N2Cc2ccccc2)CC1`, 33.4%.
For `Cc1ccc(NCCCNC(=O)C2CC3(CCNCC3)CN2C)nc1` (stereo unspecified) the value was 37.1%; for `CN(Cc1ccccc1)c1cnn(CC2CCCCO2)c(=O)c1` (stereo unspecified), 28.2%.
As for `COC(=O)c1cccc(C(=O)NCc2ccco2)n1`, the INHIBITION was determined as 41.6%.
In the case of `Cc1nn(C)c2cn(C(C)C(=O)NCc3cccc(F)c3)nc12` (stereo unspecified), the INHIBITION was determined as 58.2%.
In the case of `CN1CCCCC1c1ncc2c(n1)CCN(Cc1ccccc1Cl)C2` (stereo unspecified), the INHIBITION is recorded as 51.7%.
For `COc1ccccc1CCNS(=O)(=O)N1CCOCC1` the value was 8.38%; for `CC(O)CNc1ccc(C#N)cc1C(F)(F)F` (stereo unspecified), 50.8%; for `CS(=O)(=O)N1C[C@H]2CC[C@@H](C1)N(CCC(=O)NCc1ccco1)C2`, 13.2%.
